A selection: hits, their analogues and other compounds. The true share with any hit is near 19%.
IL-1B inflam inh – qHTS for Inhibitors of Inflammasome Signaling: IL-1-beta AlphaLISA Primary Screen; actives 4.7% (n = 360,000); activity change, % at 57.5 µM; THP-1 LPS/ATP IL-1B secretion, AlphaLISA, 16 h; active compounds read low; in the data active = activity change below about -50%; inconclusive = mostly about -30% to -49%
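THP-1 cells pretreated 1 hr with compounds (up to 57.5 uM final), then stimulated with LPS (250 ng/mL final) plus ATP (1.25 mM final); secreted IL-1B measured by AlphaLISA after 16 hr, decreased signal indicating inhibition.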
HT1080 IDH1KD tx – qHTS for induction of synthetic lethality in tumor cells producing 2HG: qHTS for the HT-1080-IDH1KD cell line; HT-1080 IDH1 knockdown viability, ATP luminescence, 48 h; Potency, µM (titrated, usually from 46.1 µM), for inactives: top-dose activity, negative = toxicity, most hits filed as cytotoxic; actives 2% (n = 360,000);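 also: potency is read from the fitted curve at half-maximal effect; 0% = DMSO wells and -100% = cell-free medium wells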
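Viability of IDH1-knockdown HT-1080 fibrosarcoma cells was assessed by CellTiter-Glo after 48 h at 37 °C with titrated compound; concentration-effect curves were classified by fit quality and response size.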
HT1080NT lethal – qHTS for induction of synthetic lethality in tumor cells producing 2HG: qHTS for the HT-1080-NT fibrosarcoma cell line | HT-1080-NT fibrosarcoma viability, CellTiter-Glo ATP luminescence, 48 h | Potency, µM (doses to about 46.1 µM), without a hit: at the top dose activity, negative = less viability, usual class: cytotoxic | actives 1.6% (n = 360,000);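 also: NT is the 2HG producing partner of a matched IDH1 knockdown line; potency is read from the fitted curve at half-maximal effect; 0% = DMSO-treated cells and -100% = media-only wells without cells; nearly all actives have a fitted effect of over 55% in size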
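Viability of the 2HG-overproducing fibrosarcoma line after 48 hours of compound exposure at 37 degrees C was determined by luminescence with CellTiter-Glo, and concentration-effect curves were then fitted and categorized.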
DT40 TDP1 CPT – qHTS for Inhibitors of human tyrosyl-DNA phosphodiesterase 1 (TDP1): qHTS in cells in presence of CPT; chicken DT40 Tdp1-/-;hTDP1 cells + 20 nM CPT, ATP luminescence, 48 h; Potency, µM (series often up to 46.2 µM), for inactives: at the top dose activity change, negative = growth inhibition, hits mostly inhibitors; actives 12% (n = 420,000); AID 686979, 2013; also: potency is read from the fitted curve at half-maximal effect; nearly all actives have a fitted effect of over 55% in size
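Cell growth measured by CellTiter-Glo luminescence after a minimum 48 h, 37 C compound exposure with 20 nM CPT in Tdp1-knockout DT40 cells stably expressing hTDP1, seeded 400/well; qHTS titration format.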
DT40 TDP1 no CPT – qHTS for Inhibitors of human tyrosyl-DNA phosphodiesterase 1 (TDP1): qHTS in cells in absence of CPT; DT40 Tdp1-/- hTDP1 cells, no CPT, ATP luminescence, 48 h; Potency, µM (series often up to 46.2 µM), without a hit: top-dose activity change, negative = growth inhibition, most hits filed as inhibitors; actives 15% (n = 420,000); also: potency is read from the fitted curve at half-maximal effect; nearly all actives have a fitted effect of over 55% in size
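Chicken DT40 Tdp1-/- cells complemented with human TDP1, screened without camptothecin (DMSO vehicle only), 400 cells/well. Compounds pin-transferred, cells incubated at 37 °C for at least 48 hr. Growth read as ATP-dependent luminescence (CellTiter-Glo, 30 min at RT).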
uPA surface inh – qHTS for Inhibitors of Cell Surface uPA Generation; cell surface uPA generation assay, qHTS; Potency, µM (titrated, usually from 38.3 µM), for inactives: at the highest dose activity change, negative = inhibition, actives largely listed as inhibitors; actives 0.31% (n = 330,000); AID 540303, 2011; active = well fitted inhibition curve with a large enough effect; inconclusive = small, poorly fitted or top-dose-only effect; inactive = no such curve, though single readings can be large or run the other way; tested in mouse RAW 264.7 cells; also: potency is read from the fitted curve at half-maximal effect; nearly all actives have a fitted effect of over 55% in size
An asterisk follows results filed as active; ? = inconclusive; / = no result shown; [ ] = another dose, or the depositor's remark. Unless noted, calls follow the shape of the dose curve; as a rule, active = well fitted curve in the direction sought with a large enough effect; inconclusive = small, poorly fitted or top-dose-only effect, or another doubt; inactive = no such curve, though single readings can be large; an effect the other way counts as inactive or inconclusive. Unless noted, % is scaled to controls: 0 for no effect and ±100 for the full control effect.

SMILES	IL-1B inflam inh	HT1080 IDH1KD tx	HT1080NT lethal	DT40 TDP1 CPT	DT40 TDP1 no CPT	uPA surface inh
Cc1cc(O)c(C(C)C)cc1N=Cc1ccc(N(C)C)cc1	-7.7	1.9%	5.4%	2.91µM*	5.17µM*	?
CCC(C(=O)NCCc1ccc(Cl)cc1)n1ccc2cc(S(=O)(=O)N3CCCCC3)ccc21 (stereo not given)	/	/	/	13µM*	?	/
NNC(=O)/C(=C\c1ccc(Br)cc1)NC(=O)c1cccs1	-9.0	4.8%	26.1%	2.5%	2.7%	0.8%
c1csc(-c2nc3ccccn3c2NC2CCCCC2)c1	-85.8*	?	-3.5%	?	?	-3.2%
C=CCc1c(C)nc(SC)nc1Nc1ccc(C)cc1	-7.9	1.6%	-19.4%	9.2µM*	20.6µM*	-24.5%
COc1ccc(Nc2nc3cc(C)ccc3cc2C#N)c(OC)c1	62.1	?	-25.0%	1.16µM*	0.0291µM*	?
Cc1ccc(N(Cc2ccccc2)C(=O)c2cccc(S(=O)(=O)N3CCN(C)CC3)c2)cc1	-17.9	8.0%	5.1%	?	?	-23.6%
CC(C)c1ccc(C2N3CC4([N+](=O)[O-])CN2CC([N+](=O)[O-])(C3)C4(C)C)cc1 (stereo not given)	14.8	0.0%	6.3%	8.2µM*	?	8.9%
COc1ccc(C(O)c2ncc(-c3ccccc3C)[nH]2)cc1 (stereo not given)	7.1	1.6%	4.4%	-9.6%	-17.9%	/
O=c1c2c(nc3cc(-c4cccc(Cl)c4)[nH]n13)CCC2	20.2	0.5%	1.6%	?	?	/
O=C(CN1C(=O)C2(SCC(=O)N2c2cccc(Cl)c2)c2ccccc21)NC1CCCCC1 (stereo not given)	/	/	/	16.4µM*	18.4µM*	/
CCOc1ccccc1/C=C(\C#N)C(=O)NC1CC1	0.0	-3.5%	-3.5%	-19.3%	-17.5%	-8.3%
CCOC(=O)c1ccc(NC(=O)CC2C(=O)N(c3ccccc3)C(=O)N2C2CCCCC2)cc1 (stereo not given)	/	/	/	25.9µM*	16.4µM*	/
CC(=O)N1CCc2ccc(S(=O)(=O)N3CCc4ccccc43)cc21	23.5	-14.5%	-10.6%	20.6µM*	5.17µM*	?
Cc1[nH]n(-c2ccccc2)c(=O)c1/C=N/Nc1nncc(-c2ccccc2)n1	39.6	0.794µM*	1.26µM*	1.03µM*	1.03µM*	?
COc1ccc(C2=NCCc3cc(OC)c(OC)cc32)cc1	-1.7	-12.8%	3.6%	?	20.6µM*	2.7%
CCCC1OC2CC3C4CCC5=CC(=O)C=CC5(C)C4C(O)CC3(C)[C@]2(C(=O)CO)O1 (stereo not given in full)	/	/	/	16.4µM*	?	/
C=CCNC(=S)N/N=C(\C)c1cc(OC)c(OC)c(OC)c1	0.0	-7.8%	-8.1%	4.11µM*	2.91µM*	-1.4%
CC(C)Cc1nnc(NC(=O)CCC(=O)N2CCN(c3ccccc3F)CC2)s1	15.1	-0.7%	-3.2%	-18.0%	-2.4%	6.0%
COc1cc(NC(=O)C2CC(c3cccc(OC)c3OC)=NO2)cc(OC)c1OC (stereo not given)	-17.6	?	?	14.1µM*	15.8µM*	/
C=CC[C@@H](CC(=O)N(CCO)Cc1ccccc1)C(=O)N[C@H](C)COC(=O)[C@@H](CC=C)Cc1ccc(F)cc1	-1.9	-12.9%	-0.1%	?	?	-0.9%
C=CCNC(=S)NNC(=O)c1ccc([N+](=O)[O-])cc1	-1.0	0.0%	10.6%	-16.4%	-13.8%	3.5%
COc1ccc(-c2nc(SCC(=O)Nc3ccc4c(c3)OCCO4)c(-c3ccccc3)[nH]2)cc1	/	/	/	?	23.1µM*	/
COc1ccc(C(N)=O)cc1NC(=O)CC(O)(C(F)(F)F)C(F)(F)F	?	0.3%[9.24 µM]	1.5%	14.6µM*	?	13.9%
COc1cc(/C=N/NC(=O)c2nc(C)cc(C)n2)ccc1O	-0.6	10.4%	1.5%	-12.1%	-23.9%	4.8%
SMILES	IL-1B inflam inh	HT1080 IDH1KD tx	HT1080NT lethal	DT40 TDP1 CPT	DT40 TDP1 no CPT	uPA surface inh
COCCCNC(=O)Cn1cnc2sc(C)c(S(=O)(=O)N3CCC(C)CC3)c2c1=O	/	/	/	-14.9%	-16.4%	/
COc1ccc(OC)c(S(=O)(=O)N(C(C)=O)c2ccc3oc(=O)sc3c2)c1	24.1	5.2%	4.3%	3.9%	-8.1%	9.8%
CC1CCCN(CCCOc2ccccc2-c2ccccc2)C1 (stereo not given)	-81.6*	?	?	?	23.1µM*	-3.0%
O=C1/C(=C/c2cccc([N+](=O)[O-])c2)CCc2ccccc21	-121.3*	?	?	?	14.6µM*	-11.4%
O=S(=O)(c1ccc(Cl)cc1)N1CCCc2ccccc21	21.8	0.8%	3.1%	-21.3%	-25.2%	-5.2%
CCc1ccc(C(=O)COC(=O)C2CCN(c3ccc(C(F)(F)F)cn3)CC2)cc1	13.7	11.5%	7.8%	4.4%	-29.6%	1.2%
C=CC[C@@H](CC(=O)N(CCO)Cc1ccccc1)C(=O)NCCOC(=O)[C@@H](CC=C)Cc1ccc(F)cc1	-1.9	-1.1%	-2.5%	20.6µM*	13µM*	3.0%
CCOc1ccc(C(=O)OCc2cc(=O)n3nc(C(C)C)sc3n2)cc1	/	/	/	-11.6%	-8.2%	/
CCN(CC)c1nc2c(c(=O)n(C)c(=O)n2C)n1CCCc1ccccc1	22.8	0.9%	-1.8%	20.6µM*	23.1µM*	-1.2%
CCCS(=O)(=O)NC(=O)C1(C)CCCN(C(=O)c2cccc(C(F)(F)F)c2)C1 (stereo not given)	26.1	12.3%	21.6%	-27.0%	-20.1%	/
CC(O)(c1ccc(F)c(F)c1)c1nc(-c2cccc3cccnc23)cs1 (stereo not given)	7.0	-17.9%	?	?	-20.9%	/
OCC1(CO)COC(C(Cl)(Cl)Cl)OC1	/	/	/	9.8%	0.0%	/

Source: PubChem (National Center for Advancing Translational Sciences (NCATS))
